Source: PubChem BioAssay (EPA / NIEHS)
“And” between values parts separate entries of the source, which are not always exact repeats. Equal entries are not always repeated. More than one record can exist for a structure, and the calls need not agree. The source made the active and inactive calls. The calls were made as follows: active = hit-call score of the fitted dose curve at least 0.9, where 1 is the maximum; inactive = score below 0.9.

Tests used:
[1] = read-out: Human Leukocyte Antigen - DR isotype (HLADR), HLA-DRA (gene 3122); experiment: BSK_3C_HLADR: BioMAP Diversity Plus: 3C Assay for Human Leukocyte Antigen - DR isotype (HLADR) Biomarker Activity (AID 2283019); conditions: primary human endothelial cells (HUVEC); actives raise or lower the signal
Procedure, shortened: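 Compound added to primary HUVEC cultures, 24 h incubation, then HLA-DR determined by ELISA; endpoint derived by bidirectional fitting relative to DMSO negative control.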

[2] = read-out: Interleukin-8 (IL8), CXCL8 (gene 3576); experiment: BSK_3C_IL8: BioMAP Diversity Plus: 3C Assay for Interleukin-8 (IL8) Biomarker Activity (AID 2283020); conditions: primary human endothelial cells (HUVEC); actives raise or lower the signal
Procedure, shortened: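 HUVEC, 3C stimulation; 24 h compound exposure; IL-8 read by ELISA; gain or loss of signal fitted relative to DMSO control.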

[3] = read-out: Monokine induced gamma interferon (MIG), CXCL9 (gene 4283); experiment: BSK_3C_MIG: BioMAP Diversity Plus: 3C Assay for Monokine induced gamma interferon (MIG) Biomarker Activity (AID 2283021); conditions: primary human endothelial cells (HUVEC); actives raise or lower the signal;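 as to AC50: MIG protein level measured by immunoassay in the treated endothelial cultures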
Procedure, shortened: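 HUVEC, 3C system; 24 h chemical exposure; MIG by ELISA; bidirectional fit vs DMSO baseline.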

[4] = BSK_3C_SRB: Viability Assessment in the BioMAP Diversity Plus: 3C Assay (AID 2283023); conditions: primary human endothelial cells (HUVEC);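 also: fitted both ways against DMSO so a hit may be signal rise or drop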
Procedure, shortened: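 Overt cytotoxicity is gauged in parallel confluent HUVEC cultures by SRB total-protein staining at the time of biomarker measurement, 24 h after dosing. Gain or loss of signal is fitted versus DMSO.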

[5] = read-out: Matrix Metallopeptidase 1 (MMP1), MMP1 (gene 4312); experiment: BSK_BE3C_MMP1: BioMAP Diversity Plus: BE3C Assay for Matrix Metallopeptidase 1 (MMP1) Biomarker Activity (AID 2283024); conditions: primary human bronchial epithelial cells; actives raise or lower the signal
Procedure, shortened: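 ELISA read-out of MMP1 in human lung bronchial epithelial primary cultures, 24 h post-dose; bidirectional curve fit vs DMSO baseline, gain or loss of signal scored.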

[6] = BSK_3C_Vis: BioMAP Diversity Plus: 3C Assay for Morphology Visualization (AID 2283025); conditions: primary human endothelial cells (HUVEC);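 also: fitted both ways so gain or loss versus DMSO counts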;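 as to AC50: light microscopy image of cell morphology used as background control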
Procedure, shortened: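 HUVEC, 3C system; light microscopy of morphology at 24 h post-dose. Bidirectional fit vs DMSO baseline. Secondary readout, background-control function.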

[7] = read-out: Pselectin, SELP (gene 6403); experiment: BSK_4H_Pselectin: BioMAP Diversity Plus: 4H Assay for Pselectin Biomarker Activity (AID 2283026); conditions: primary human endothelial cells (HUVEC); actives raise or lower the signal
Procedure, shortened: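 HUVEC, 24 h chemical exposure; P-selectin read by ELISA. Bidirectional curve fit vs DMSO baseline; gain or loss of signal scored.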

[8] = BSK_4H_SRB: Viability Assessment in the BioMAP Diversity Plus: 4H Assay (AID 2283027); conditions: primary human endothelial cells (HUVEC);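 also: cells exposed to compound for 24 h before staining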;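 as to AC50: curves fitted both ways versus DMSO so AC50 may be loss or gain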
Procedure, shortened: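 Cytotoxicity readout: sulforhodamine B (0.1%) staining of total protein after 10% TCA fixation, measured at 560 nm in human umbilical vein endothelium at 24 h. DMSO set the baseline; fitting was bidirectional.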

[9] = read-out: Thrombomodulin, THBD (gene 7056); experiment: BSK_3C_Thrombomodulin: BioMAP Diversity Plus: 3C Assay for Thrombomodulin Biomarker Activity (AID 2283029); conditions: primary human endothelial cells (HUVEC); actives raise or lower the signal
Procedure, shortened: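 HUVEC, 3C conditions; compound 24 h; thrombomodulin by ELISA; bidirectional curve fit vs DMSO baseline; parallel SRB total-protein staining for cytotoxicity.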

[10] = read-out: Urokinase-type plasminogen activator receptor (uPAR), PLAUR (gene 5329); experiment: BSK_4H_uPAR: BioMAP Diversity Plus: 4H Assay for Urokinase-type plasminogen activator receptor (uPAR) Biomarker Activity (AID 2283030); conditions: primary human endothelial cells (HUVEC); actives raise or lower the signal
Procedure, shortened: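 Endpoint derived via bidirectional curve fitting against DMSO baseline; readout was ELISA detection of uPAR on umbilical vein endothelial cells at 24 h post-treatment, with SRB-stained parallel cultures assessing cytotoxicity.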

[11] = read-out: Vascular endothelial growth factor receptor 2 (Homo sapiens) (UniProt P35968); experiment: BSK_4H_VEGFRII: BioMAP Diversity Plus: 4H Assay for Vascular endothelial growth factor receptor 2 (VEGFR2) Biomarker Activity (AID 2283031); conditions: primary human endothelial cells (HUVEC); actives raise or lower the signal;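 as to AC50: cell-surface VEGFR2 protein level quantified by ELISA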
Procedure, shortened: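 In this multiplexed HUVEC system, biomarker ELISA was performed after 24 h chemical exposure. Parallel SRB staining (TCA fixation, 560 nm) tracked cytotoxicity; DMSO served as baseline.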

[12] = read-out: Human Leukocyte Antigen - DR isotype (HLADR), HLA-DRA (gene 3122); experiment: BSK_BE3C_HLADR: BioMAP Diversity Plus: BE3C Assay for Human Leukocyte Antigen - DR isotype (HLADR) Biomarker Activity (AID 2283032); conditions: primary human bronchial epithelial cells; actives raise or lower the signal
Procedure, shortened: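 Primary human bronchial epithelial cells (BE3C); 24 h chemical exposure; HLA-DR by ELISA; bidirectional curve fit vs DMSO baseline.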

[13] = read-out: Interferon-gamma inducible Protein 10 (IP10), CXCL10 (gene 3627); experiment: BSK_BE3C_IP10: BioMAP Diversity Plus: BE3C Assay for Interferon-gamma inducible Protein 10 (IP10) Biomarker Activity (AID 2283034); conditions: primary human bronchial epithelial cells; actives raise or lower the signal
Procedure, shortened: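 ELISA readout of IP-10 in BE3C system: primary human bronchial epithelial cells, 24 h post-dosing; bidirectional curve fit vs DMSO baseline.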

[14] = read-out: Monokine induced gamma interferon (MIG), CXCL9 (gene 4283); experiment: BSK_BE3C_MIG: BioMAP Diversity Plus: BE3C Assay for Monokine induced gamma interferon (MIG) Biomarker Activity (AID 2283035); conditions: primary human bronchial epithelial cells; actives raise or lower the signal
Procedure, shortened: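 hu bronchial epithelial 1° cells, 24 h cpd; MIG by ELISA; bidirectional fit, DMSO = baseline.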

[15] = read-out: Transforming growth factor beta 1 (TGFb1), TGFB1 (gene 7040); experiment: BSK_BE3C_TGFb1: BioMAP Diversity Plus: BE3C Assay for Transforming growth factor beta 1 (TGFb1) Biomarker Activity (AID 2283036); conditions: primary human bronchial epithelial cells; actives raise or lower the signal
Procedure, shortened: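 Read-out: ELISA for TGF-b1 in primary human bronchial epithelial cultures, 24 h post-dose. Bidirectional curve fitting vs DMSO control; gain or loss of signal both scored.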

[16] = read-out: Plasminogen activator inhibitor-1 (PAI1), SERPINE1 (gene 5054); experiment: BSK_BE3C_PAI1: BioMAP Diversity Plus: BE3C Assay for Plasminogen activator inhibitor-1 (PAI1) Biomarker Activity (AID 2283037); conditions: primary human bronchial epithelial cells; actives raise or lower the signal
Procedure, shortened: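 ELISA read-out of PAI-1 from human bronchial epithelial primary cells, 24 h post-dosing; bidirectional curve fit vs DMSO baseline, gain or loss of signal scored.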

[17] = read-out: urokinase plasminogen activator (uPA), PLAU (gene 5328); experiment: BSK_BE3C_uPA: BioMAP Diversity Plus: BE3C Assay for urokinase plasminogen activator (uPA) Biomarker Activity (AID 2283038); conditions: primary human bronchial epithelial cells; actives raise or lower the signal
Procedure, shortened: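 Using confluent primary human lung bronchial epithelial cultures, we dosed chemicals, waited 24 h, then ran a uPA ELISA, fitting bidirectionally against DMSO.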

[18] = read-out: Urokinase-type plasminogen activator receptor (uPAR), PLAUR (gene 5329); experiment: BSK_BE3C_uPAR: BioMAP Diversity Plus: BE3C Assay for Urokinase-type plasminogen activator receptor (uPAR) Biomarker Activity (AID 2283039); conditions: primary human bronchial epithelial cells; actives raise or lower the signal
Procedure, shortened: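 ELISA readout of uPAR on human lung primary bronchial epithelial cells, 24 h post-dosing. Bidirectional curve fit relative to DMSO vehicle baseline; gain or loss of signal both scored.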

[19] = read-out: Vascular cell adhesion molecule 1 (VCAM1), VCAM1 (gene 7412); experiment: BSK_4H_VCAM1: BioMAP Diversity Plus: 4H Assay for Vascular cell adhesion molecule 1 (VCAM1) Biomarker Activity (AID 2283033); conditions: primary human endothelial cells (HUVEC); actives raise or lower the signal
Procedure, shortened: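 HUVEC, 24 h post-dose; VCAM-1 by ELISA. Bidirectional curve fit vs DMSO baseline. Parallel SRB total-protein stain (0.1% SRB after 10% TCA fixation, 560 nm) for cytotoxicity.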

[20] = BSK_BE3C_SRB: Viability Assessment in the BioMAP Diversity Plus: BE3C Assay (AID 2283028); conditions: primary human bronchial epithelial cells;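 also: measured 24 h after chemical dosing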;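 as to AC50: fitted both ways so AC50 may mark signal gain or loss versus DMSO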
Procedure, shortened: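 SRB total-protein staining (0.1%, after TCA fixation) of chemically dosed human bronchial epithelial primary cells at 24 h; DMSO serves as the negative control for bidirectional curve fitting.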

Measured: AC50

CCCCC(CC)COC(=O)c1ccccc1C(=O)O (centres undefined)
active: [15] 5.04 µM | [17] 29.9 µM
not listed: [19] | [20]
inactive: all other assays above

CCC(O)=C1C(=O)CC(C(=O)O)CC1=O (centres undefined)
not listed: [19] | [20]
inactive: all other assays above

O=C(O)c1ccccc1
not listed: [20]
inactive: all other assays above

CC(C)CCCCCCc1ccc(O)cc1
active: [1] 9.6 µM | [2] 8.35 µM | [3] 8.53 µM | [5] 32 µM | [6] 5.31 µM | [7] 9.15 µM | [8] 6.94 µM | [20] 36 µM | [9] 20 µM | [10] 9.57 µM | [11] 5.29 µM | [12] 26.2 µM | [19] 7.96 µM | [13] 14.7 µM | [14] 33.4 µM | [15] 26.2 µM | [16] 31 µM | [17] 31.6 µM | [18] 33.3 µM

S=C(S)NCCNC(=S)S.[Mn+2].[S-]C([S-])=NCCN=C([S-])[S-].[Zn+2]
active: [1] 13.3 µM [middle of 4 runs] | [5] 1.34 µM | [12] 8.2 µM and 10 µM | [13] 15.2 µM | [17] 209 nM and 1.08 µM and 2.73 µM
inactive: [1] | [2] | [3] | [5] | [6] | [7] | [8] | [9] | [10] | [11] | [12] | [13] | [14] | [15] | [16] | [17] | [18]

CCCCOCCOCCOCc1cc2c(cc1CCC)OCO2
not listed: [4] | [20]
inactive: all other assays above

CC(=O)[C@H]1CC[C@H]2[C@@H]3CCC4=CC(=O)CC[C@]4(C)[C@H]3CC[C@]12C
active: [1] 20 µM | [2] 20 µM | [5] 7.49 µM | [6] 9.8 µM | [7] 31.9 µM | [10] 10 µM
not listed: [4] | [11] | [19]
inactive: all other assays above

CCOC(=O)C(C)Oc1ccc(Oc2cnc3cc(Cl)ccc3n2)cc1 (centres undefined)
not listed: [4] | [15] | [19] | [20]
inactive: all other assays above

CCOC(=O)[C@H](C)Oc1ccc(Oc2nc3ccc(Cl)cc3o2)cc1
active: [1] 7.25 µM | [16] 3.97 µM
not listed: [4] | [20]
inactive: all other assays above

COCCO
not listed: [4] | [11] | [19] | [20]
inactive: all other assays above

CCCCC(CC)CN1C(=O)C2C3C=CC(C3)C2C1=O (centres undefined)
active: [1] 30.6 µM | [5] 15.9 µM | [12] 15.7 µM | [13] 18.2 µM | [16] 28.1 µM
not listed: [4] | [19] | [20]
inactive: all other assays above

CCOC(=O)c1ccc(O)cc1
not listed: [4] | [20]
inactive: all other assays above

COC(=O)c1ccc(CNS(C)(=O)=O)cc1S(=O)(=O)NC(=O)Nc1nc(OC)cc(OC)n1
not listed: [4] | [20]
inactive: all other assays above
